# Measurements taken from PubChem BioAssay (NCATS).
# Records with an inconclusive call do not appear. The source made the active and inactive calls. Unless noted, the rule behind the calls is not given here.
# Experiments:
# [1] = qHTS profiling of the MIPE4 collection as inhibitors of Plasmodium falciparum (3D7) proliferation (AID 743344);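 note: scaled between DMSO vehicle wells and 0.29 µM artemisinin as full inhibition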; conditions: P. falciparum 3D7 in erythrocytes, SYBR Green DNA fluorescence, 72 h; at 28.5 µM
# How it was run: (§1)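 Erythrocytes infected with P. falciparum (0.3% parasitemia, 2.5% hematocrit) incubated with compounds 72 h at 37 C, 5% CO2. Lysis with saponin/Triton buffer containing SYBR Green I, overnight at room temperature in the dark; DNA fluorescence (485/535 nm) normalised to 0.29 uM artemisinin and DMSO.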
# [2] = qHTS profiling of the MIPE4 collection as inhibitors of Plasmodium falciparum (DD2) proliferation (AID 743345); conditions: P. falciparum Dd2 in erythrocytes, SYBR Green DNA, 72 h; at 28.5 µM unless noted
# How it was run: as §1
# [3] = qHTS profiling of the MIPE4 collection as inhibitors of Plasmodium falciparum (DD2) proliferation (Rep 2) (AID 743346); conditions: P. falciparum Dd2 in erythrocytes, SYBR Green DNA, 72 h; at 28.5 µM
# How it was run: as §1
# [4] = qHTS assay for cell viability of the p53RE-bla HCT-116 cell line (AID 743292; active = well fitted curve in the direction sought with a large enough effect; an effect the other way counts as inactive or inconclusive; note: % is set by controls: 0 for no effect and ±100 for the full control effect; nearly all actives have a fitted effect of over 55% in size)
# How it was run: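 ATP-based luminescence, 16 h compound exposure at 37 C, p53RE-bla HCT-116 cells at 4,000/well.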
# [5] = qHTS profiling for inhibitors of Plasmodium falciparum (3D7) proliferation (AID 743322);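 note: infected erythrocytes exposed to compound for 72 h before lysis; 100% = DMSO vehicle wells and 0% = 0.29 µM artemisinin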; conditions: P. falciparum 3D7 proliferation; at 28.7 µM (top of the series) unless noted
# How it was run: as §1
# [6] = qHTS profiling for inhibitors of Plasmodium falciparum (DD2) proliferation (AID 743323); conditions: lower = more inhibition; at 28.7 µM (top of the series) unless noted
# How it was run: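 1536-well qHTS; infected RBCs 0.3% parasitemia/2.5% Hct final; cpd 72 h 37 C 5% CO2; lysis buffer + SYBR Green I, o/n RT dark; FI 485/535; norm. to 0.29 uM artemisinin and DMSO, plate-stack corrected.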
# [7] = qHTS profiling for inhibitors of Plasmodium falciparum (HB3) proliferation (AID 743324; active = well fitted curve in the direction sought with a large enough effect; an effect the other way counts as inactive or inconclusive;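 note: 100% = DMSO vehicle wells and 0% = artemisinin-treated control wells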); conditions: Plasmodium falciparum HB3 blood-stage proliferation; at 28.7 µM (top of the series) unless noted
# How it was run: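 P. falciparum HB3 grown in erythrocytes (0.3% parasitemia, 2.5% hematocrit final) with compound for 72 h at 37 C, 5% CO2. Parasite DNA detected by SYBR Green after saponin/triton lysis overnight; normalized to 0.29 uM artemisinin and DMSO.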
compound,measurement,setting,value
C[C@](O)(COc1ccc(C#N)cc1)C(=O)Nc1ccc(C#N)c(C(F)(F)F)c1,"parasite growth, % of DMSO control",[1],6.31%
same,"parasite growth remaining, % of DMSO control (lower = more inhibition)",[2],92.3%
same,"parasite growth, % of control (lower = inhibition)",[3],20.8%
CCCCCCCCCC(CC)c1ccc(S(=O)(=O)O)cc1 (configuration not stated),Potency,[4],inactive
COc1ccc2c(c1)CC[C@H]1[C@@H]2CC[C@]2(C)[C@@H](NCCCCCCN3C(=O)C=CC3=O)CC[C@H]12,remaining parasite growth % (stronger effect = lower value),[5],86.3%
same,"activity, percent of control",[6],73.1%
same,"remaining proliferation (% of control), lower = more inhibition",[7],50.7%
same,"parasite growth, % of control (lower = inhibition)",[3],37.3%
c1cc2ccc3cccc4ccc(c1)c2c34,Potency,[4],inactive
COC[C@H]1OC(=O)c2coc3c2[C@@]1(C)C1=C(C3=O)[C@@H]2CC[C@H](O)[C@@]2(C)C[C@@H]1OC(C)=O,"parasite growth, % of DMSO control",[1],93.1%
same,"parasite growth remaining, % of DMSO control (lower = more inhibition)",[2],83.2%
same,"parasite growth, % of control (lower = inhibition)",[3],79.7%
CC(C)(C)c1[nH]cnc1C=c1[nH]c(=O)c(=Cc2ccccc2)[nH]c1=O,remaining parasite growth % (stronger effect = lower value),[5],58.1%
same,"activity, percent of control",[6],49.6%
same,"remaining proliferation (% of control), lower = more inhibition",[7],37.2%
same,"parasite growth remaining, % of DMSO control (lower = more inhibition)",[2],41.8% [at 57.5 µM]
Cc1ccccc1-n1c(Cn2cnc3c(N)ncnc32)nc2cccc(C)c2c1=O,remaining parasite growth % (stronger effect = lower value),[5],43.1%
same,"activity, percent of control",[6],37.6%
same,"remaining proliferation (% of control), lower = more inhibition",[7],24.9%
same,"parasite growth remaining, % of DMSO control (lower = more inhibition)",[2],12.7%
same,"parasite growth, % of control (lower = inhibition)",[3],6.97%
CCNC(=O)CC1N=C(c2ccc(Cl)cc2)c2cc(OC)ccc2-n2c(C)nnc21 (configuration not stated),"parasite growth, % of DMSO control",[1],26.1%
same,"parasite growth remaining, % of DMSO control (lower = more inhibition)",[2],93.8%
same,"parasite growth, % of control (lower = inhibition)",[3],70.5%
O=C(Oc1ccc([N+](=O)[O-])cc1)N1CCC(C(O)(c2ccc3c(c2)OCO3)c2ccc3c(c2)OCO3)CC1,remaining parasite growth % (stronger effect = lower value),[5],26.6%
same,"activity, percent of control",[6],90.2%
same,"remaining proliferation (% of control), lower = more inhibition",[7],75.8%
same,"parasite growth remaining, % of DMSO control (lower = more inhibition)",[2],78.9%
same,"parasite growth, % of control (lower = inhibition)",[3],33.6%
Nc1nc(-c2nn(Cc3ccccc3F)c3ncccc23)nc(N)c1N1CCOCC1,remaining parasite growth % (stronger effect = lower value),[5],100%
same,"activity, percent of control",[6],94.1%
same,"remaining proliferation (% of control), lower = more inhibition",[7],67.6%
same,"parasite growth remaining, % of DMSO control (lower = more inhibition)",[2],91.1%
same,"parasite growth, % of control (lower = inhibition)",[3],60.8%
CC(C)Oc1cccc(NC(=O)c2ccccc2C(F)(F)F)c1,Potency,[4],inactive
CC[C@@H]1[C@@H](C)O[C@@](O)([C@@H](C)[C@H](O)[C@H](C)[C@H]2OC(=O)C=CC=C[C@@H](C)[C@@H]([C@@H](C)[C@@H](O)[C@H](C)[C@@]3(O)C[C@H](O[C@H]4C[C@H](O)[C@H](O)[C@H](C)O4)[C@H](CC)[C@@H](C)O3)OC(=O)C=CC=C[C@@H]2C)C[C@H]1O[C@H]1C[C@H](O)[C@H](O)[C@H](C)O1,"parasite growth, % of DMSO control",[1],49.6%
same,"parasite growth remaining, % of DMSO control (lower = more inhibition)",[2],6.07%
same,"parasite growth, % of control (lower = inhibition)",[3],25.8%
CC(C)(O)C(=O)Nc1ccc([N+](=O)[O-])c(C(F)(F)F)c1,Potency,[4],inactive
same,"parasite growth remaining, % of DMSO control (lower = more inhibition)",[2],97.4%
same,"parasite growth, % of control (lower = inhibition)",[3],70.6%
CCCN1CCO[C@@H]2c3cc(O)ccc3OC[C@@H]21,"parasite growth, % of DMSO control",[1],98.1%
same,"parasite growth remaining, % of DMSO control (lower = more inhibition)",[2],99.7%
same,"parasite growth, % of control (lower = inhibition)",[3],91%
CC(C)[C@H]1C(=O)N[C@H](CO)Cc2c[nH]c3cccc(c23)N1C,remaining parasite growth % (stronger effect = lower value),[5],107%
same,"activity, percent of control",[6],97.3%
same,"remaining proliferation (% of control), lower = more inhibition",[7],80%
same,"parasite growth remaining, % of DMSO control (lower = more inhibition)",[2],97.6%
same,"parasite growth, % of control (lower = inhibition)",[3],147%
C=C[C@@H]1CN2CCC1C[C@@H]2[C@@H](O)c1ccnc2ccccc12 (some centres not stated),"parasite growth, % of DMSO control",[1],15.2%
same,"parasite growth remaining, % of DMSO control (lower = more inhibition)",[2],21.4%
same,"parasite growth, % of control (lower = inhibition)",[3],45.8%
N#C[C@H](O[C@@H]1O[C@H](CO[C@@H]2O[C@H](CO)[C@H](O)[C@H](O)[C@H]2O)[C@H](O)[C@H](O)[C@H]1O)c1ccccc1,"parasite growth, % of DMSO control",[1],61.2%
same,"parasite growth remaining, % of DMSO control (lower = more inhibition)",[2],17.6%
same,"parasite growth, % of control (lower = inhibition)",[3],37.7%
COc1ccc(C(=O)c2c(C)n(CCN3CCOCC3)c3cc(I)ccc23)cc1,"parasite growth, % of DMSO control",[1],44.6%
same,"parasite growth remaining, % of DMSO control (lower = more inhibition)",[2],85%
same,"parasite growth, % of control (lower = inhibition)",[3],35.4%
CN[C@@H]1Cc2cccc3[nH]c(=O)n(c23)C1,"parasite growth, % of DMSO control",[1],92.4%
same,"parasite growth remaining, % of DMSO control (lower = more inhibition)",[2],105%
same,"parasite growth, % of control (lower = inhibition)",[3],82.7%
CCNC(=O)C[C@@H]1N=C(c2ccc(Cl)cc2)c2cc(OC)ccc2-n2c(C)nnc21,"parasite growth, % of DMSO control",[1],76.4%
same,"parasite growth remaining, % of DMSO control (lower = more inhibition)",[2],106%
same,"parasite growth, % of control (lower = inhibition)",[3],99.1%
Cc1[nH]nc2ccc(-c3cncc(OC[C@@H](N)Cc4c[nH]c5ccccc45)c3)cc12,"parasite growth, % of DMSO control",[1],18.3%
same,"parasite growth remaining, % of DMSO control (lower = more inhibition)",[2],47.9%
same,"parasite growth, % of control (lower = inhibition)",[3],20.1%
C[C@@H]1O[C@@H](O[C@@H]2C=C3CC[C@@H]4[C@@H](CC[C@]5(C)[C@H](c6ccc(=O)oc6)CC[C@@]45O)[C@@]3(C)CC2)[C@H](O)[C@H](O)[C@H]1O,"parasite growth, % of DMSO control",[1],79%
same,"parasite growth remaining, % of DMSO control (lower = more inhibition)",[2],94.6%
same,"parasite growth, % of control (lower = inhibition)",[3],96.7%
Cc1c(N)nc([C@H](CC(N)=O)NC[C@@H](N)C(N)=O)nc1C(=O)N[C@H](C(=O)N[C@@H](C)[C@H](O)[C@@H](C)C(=O)N[C@@H](C(=O)NCCc1nc(-c2nc(C(=O)NCCC[S+](C)C)cs2)cs1)[C@@H](C)O)C(O[C@H]1O[C@H](CO)[C@H](O)[C@@H](O)[C@@H]1O[C@H]1O[C@H](CO)[C@@H](O)[C@H](OC(N)=O)[C@H]1O)c1cnc[nH]1 (some centres not stated),"parasite growth, % of DMSO control",[1],11%
same,"parasite growth remaining, % of DMSO control (lower = more inhibition)",[2],9.76%
same,"parasite growth, % of control (lower = inhibition)",[3],15.5%
CC(=O)OCC1=C(C(=O)O)N2C(=O)[C@@H](N)[C@@H]2SC1,"parasite growth, % of DMSO control",[1],90.9%
same,"parasite growth remaining, % of DMSO control (lower = more inhibition)",[2],97.8%
same,"parasite growth, % of control (lower = inhibition)",[3],77.5%
CCCC[N+]1(C)[C@H]2CC(OC(=O)[C@H](CO)c3ccccc3)C[C@H]1[C@H]1O[C@H]12 (some centres not stated),"parasite growth, % of DMSO control",[1],98.9%
same,"parasite growth remaining, % of DMSO control (lower = more inhibition)",[2],100%
same,"parasite growth, % of control (lower = inhibition)",[3],86.4%
CC(C)N(CCNC(=O)CN1CCCC1=O)C(C)C,"parasite growth, % of DMSO control",[1],101%
same,"parasite growth remaining, % of DMSO control (lower = more inhibition)",[2],17.4%
same,"parasite growth, % of control (lower = inhibition)",[3],121%
CCc1c(C(=O)C(N)=O)c2c(OCC(=O)O)cccc2n1Cc1ccccc1,"parasite growth, % of DMSO control",[1],111%
same,"parasite growth remaining, % of DMSO control (lower = more inhibition)",[2],97.5%
same,"parasite growth, % of control (lower = inhibition)",[3],83.8%
C[C@@H]1CC[C@H]2[C@@H](C)C(=O)O[C@@H]3O[C@@]4(C)CC[C@H]1[C@]32OO4,"parasite growth, % of DMSO control",[1],22.6%
same,"parasite growth remaining, % of DMSO control (lower = more inhibition)",[2],7.95%
same,"parasite growth, % of control (lower = inhibition)",[3],7.78%
N=c1c2c(-c3ccccc3)c(-c3ccccc3)n(Cc3ccccc3)c2ncn1C1CCC(O)CC1 (configuration not stated),"parasite growth, % of DMSO control",[1],10.7%
same,"parasite growth remaining, % of DMSO control (lower = more inhibition)",[2],9.02%
same,"parasite growth, % of control (lower = inhibition)",[3],12.7%
COC1=C[C@@H]2[C@@H]3Cc4ccc(OC)c(O)c4[C@]2(CCN3C)CC1=O,"parasite growth, % of DMSO control",[1],102%
same,"parasite growth remaining, % of DMSO control (lower = more inhibition)",[2],84.4%
same,"parasite growth, % of control (lower = inhibition)",[3],34.6%
CCN(CC)C(=O)c1ccc(C2=CC3(CCNCC3)Oc3cccc(O)c32)cc1,"parasite growth, % of DMSO control",[1],21.1%
same,"parasite growth remaining, % of DMSO control (lower = more inhibition)",[2],42.1%
same,"parasite growth, % of control (lower = inhibition)",[3],14.4%
